Holding throughout (parameters): species or system human, MV4-11 + K-562 + COLO205 + SK-N-BE2 + OVCAR-8
Test [1] has as its system DDR1. The conditions noted are these: read-out: apparent Kd, n = 1.
Test [2] concerns DDR2. As to conditions: read-out: apparent Kd, n = 1.
The test system of test [3] is FLT3. As to conditions: read-out: apparent Kd, n = 1.
Test [4] has as its system MAP2K1. As to conditions: read-out: apparent Kd; compound concentrations:100 nM and 1000 nM (sheet 'Samples'); n = 1.
Test [5] deals with NQO1. The conditions noted are these: read-out: apparent Kd; compound concentrations:100 nM and 1000 nM (sheet 'Samples'); n = 1.
For test [6], the system named is PIK3C3. The conditions noted are these: read-out: apparent Kd; compound concentrations:100 nM and 1000 nM (sheet 'Samples'); n = 1.
The subject of test [7] is PIK3CD. As to conditions: read-out: apparent Kd; compound concentrations:100 nM and 1000 nM (sheet 'Samples'); n = 1.
Test [8] concerns RIOK2. As to conditions: read-out: apparent Kd; compound concentrations:100 nM and 1000 nM (sheet 'Samples'); n = 1.
For test [9], the system named is SMC4. As to conditions: read-out: apparent Kd; compound concentrations:100 nM and 1000 nM (sheet 'Samples'); n = 1.
In test [10] the test system is CSNK2A1;CSNK2A3. As to conditions: read-out: apparent Kd, compound concentrations: 100 nM and 1000 nM (sheet 'Samples'), n = 1.
In test [11] the test system is CSNK2A2. The conditions noted are these: read-out: apparent Kd, compound concentrations: 100 nM and 1000 nM (sheet 'Samples'), n = 1.
The test system of test [12] is DAPK3. The conditions noted are these: read-out: apparent Kd; compound concentrations:100 nM and 1000 nM (sheet 'Samples'); n = 1.
The subject of test [13] is EGFR. The conditions noted are these: read-out: apparent Kd; compound concentrations:100 nM and 1000 nM (sheet 'Samples'); n = 1.
The subject of test [14] is HSP90B1. The conditions noted are these: read-out: apparent Kd; compound concentrations:100 nM and 1000 nM (sheet 'Samples'); n = 1.
The test system of test [15] is IRAK1. As to conditions: read-out: apparent Kd; compound concentrations:100 nM and 1000 nM (sheet 'Samples'); n = 1.
In test [16] the test system is FECH. The conditions noted are these: read-out: apparent Kd; compound concentrations: 100 nM and 1000 nM (sheet 'Samples'), CATDS: 0.167574298527637; n = 1.
The subject of test [17] is NQO2. As to conditions: read-out: apparent Kd; compound concentrations: 100 nM and 1000 nM (sheet 'Samples'), CATDS: 0.179467556500614; n = 1.
For test [18], the system named is DCTPP1. As to conditions: read-out: apparent Kd, compound concentrations: 100 nM and 1000 nM (sheet 'Samples'), n = 1.
Test [19] relates to GSK3A. As to conditions: read-out: apparent Kd, compound concentrations: 100 nM and 1000 nM (sheet 'Samples'), n = 1.
Test [20] deals with GSK3B. The conditions noted are these: read-out: apparent Kd, compound concentrations: 100 nM and 1000 nM (sheet 'Samples'), n = 1.
For test [21], the system named is HSP90AA1. The conditions noted are these: read-out: apparent Kd; compound concentrations: 100 nM and 1000 nM (sheet 'Samples'), CATDS: 0.187388385432427; n = 1.
The test system of test [22] is HSPE1. As to conditions: read-out: apparent Kd; compound concentrations: 100 nM and 1000 nM (sheet 'Samples'), CATDS: 0.293791169928867; n = 1.
Test [23] deals with PGK1. As to conditions: read-out: apparent Kd; compound concentrations: 100 nM and 1000 nM (sheet 'Samples'), CATDS: 0.43205738676527899; n = 1.
The subject of test [24] is PKM. The conditions noted are these: read-out: apparent Kd, compound concentrations: 100 nM and 1000 nM (sheet 'Samples'), n = 1.
The test system of test [25] is CSNK1G1. As to conditions: read-out: apparent Kd; compound concentrations: 100 nM and 1000 nM (sheet 'Samples'), CATDS: 0.44433796545528997; n = 1.
Test [26] has as its system T1, DJA1.
T1 construct: gene DNAJA1
As to conditions: read-out: apparent Kd; compound concentrations: 100 nM and 1000 nM (sheet 'Samples'), CATDS: 8.5163737412021906E-2; n = 1.

For test [27], the system named is PRKCA. The conditions noted are these: read-out: apparent Kd; compound concentrations: 100 nM and 1000 nM (sheet 'Samples'), CATDS: 0.251821387342202; n = 1.
Test [28] relates to PRKCB. The conditions noted are these: read-out: apparent Kd; compound concentrations: 100 nM and 1000 nM (sheet 'Samples'), CATDS: 0.103783943133635; n = 1.
The test system of test [29] is PRKCD. The conditions noted are these: read-out: apparent Kd; compound concentrations: 100 nM and 1000 nM (sheet 'Samples'), CATDS: 0.10441574318923801; n = 1.
Test [30] deals with PRKCQ. As to conditions: read-out: apparent Kd; compound concentrations: 100 nM and 1000 nM (sheet 'Samples'), CATDS: 8.12008674931885E-2; n = 1.
In test [31] the test system is RPS6KA6. The conditions noted are these: read-out: apparent Kd; compound concentrations: 100 nM and 1000 nM (sheet 'Samples'), CATDS: 0.17427412228003; n = 1.
Test [32] relates to RET. As to conditions: read-out: apparent Kd; compound concentrations: 100 nM and 1000 nM (sheet 'Samples'), CATDS: 0.213543633827599; n = 1.
Where [33] appears, read: compound concentrations:100 nM and 1000 nM (sheet 'Samples').

Like-named read-outs stand apart in the source and are kept apart here.

As to `COC(=O)Nc1nc2ccc(Oc3ccc(CC(=O)Nc4cc(C(F)(F)F)ccc4F)cc3)cc2[nH]1` [GW680903X], the potency estimated from few doses in test [1] (setting [33]) was 0.257 µM; in test [2] (setting [33]), 0.404 µM; in test [3] (setting [33]) it was 0.713 µM; in test [4], 2.32 µM; in test [5], 2.02 µM; in test [6], 1.51 µM. In addition, the potency estimated from few doses is 0.104 µM in test [7], 1.76 µM in test [8] and 1.91 µM in test [9].
As to `COc1ccc(CCNC2=NC(=O)/C(=C/c3ccc4ncccc4c3)S2)cc1` [RO4498476-000], the potency estimated from few doses was 1.61 µM in [10] (CATDS: 0.299531148324096); 1.68 µM in test [11] (CATDS: 0.294198980295866); 0.756 µM in test [3] (compound concentrations: 100 nM and 1000 nM (sheet 'Samples'), CATDS: 0.44201063534771401).
`Cl.O=S1CCN(Cc2ccc(-c3ccc4ncnc(Nc5ccc(OCc6ccccc6)c(F)c5)c4c3)o2)CC1` [GW576924A]: the potency estimated from few doses in test [12] is 1.76 µM; in [13], 0.0288 µM; in [14], 1.1 µM; in [15], 1.54 µM.
With `O=C1N=C(NCCc2ccc(Br)cc2)S/C1=C\c1ccc2ncccc2c1` [RO4508334-000], the potency estimated from few doses in test [10] (CATDS: 0.17522676424385999) was 1.74 µM; in [11] (CATDS: 0.185061390376627) it was 1.52 µM; in test [16] it was 1.95 µM; in test [3] (compound concentrations: 100 nM and 1000 nM (sheet 'Samples'), CATDS: 0.42553970171458699), 0.345 µM; in test [17] it was 1.64 µM.
Regarding `COc1cccc(-n2ncc3c(N/N=C/c4ccc(C)cc4)ncnc32)c1` [GW829877X], the potency estimated from few doses in test [11] (CATDS: 1) is 1.94 µM.
Regarding `Cn1cc(C2=C(c3cn(C)c4ccc(Cl)cc34)C(=O)NC2=O)c2ccccc21` [RO0317621-000], the potency estimated from few doses in test [18] (CATDS: 8.8642199403974303E-2) was 2.01 µM; in test [19] (CATDS: 0.126367112680837), 0.423 µM; in test [20] (CATDS: 0.11758336701376999) it was 0.544 µM; in [21], 0.137 µM; in test [22] it was 0.0528 µM; in test [23], 0.0276 µM. Also, in [24] (CATDS: 9.7600585068996298E-2), the potency estimated from few doses is 1.18 µM.
For the molecule `COc1cccc(NC(=O)Nc2ccc(C)c(-c3ccc(C(=O)Nc4ccncc4)cc3)c2)c1` [GSK1398474A], the values for the potency estimated from few doses in test [25] and in test [24] (CATDS: 0.57160468415719301) were 1.89 µM and 1.14 µM, respectively.
Take `Cn1cc(C2=C(c3cn(CCCCN)c4ccccc34)C(=O)NC2=O)c2ccccc21` [RO0317888-000]: the potency estimated from few doses was 1.87 µM in test [18] (CATDS: 8.2242786873404694E-2); 1.67 µM in test [26]; 0.7 µM in [19] (CATDS: 0.120025904024986); 0.57 µM in [20] (CATDS: 0.13279399425104901); 0.2 µM in [27]; 0.97 µM in [28]. Further, the results for the potency estimated from few doses in [29], in [30] and in [31] were 0.956 µM, 1.96 µM and 0.351 µM, respectively.
`COC(=O)Nc1nc2ccc(Oc3ccc(NC(=O)Nc4cccc(Cl)c4)cc3)cc2[nH]1.Cl` [GW589961A]: the potency estimated from few doses in [1] (compound concentrations: 100 nM and 1000 nM (sheet 'Samples'), CATDS: 0.527903704232491) was 0.199 µM; in test [2] (compound concentrations: 100 nM and 1000 nM (sheet 'Samples'), CATDS: 0.19207540013006), 1.55 µM; in test [3] (compound concentrations: 100 nM and 1000 nM (sheet 'Samples'), CATDS: 0.237161124657183) it was 0.874 µM; in test [32], 1.14 µM.

Values taken from PMC11062922 (Nature Chemical Biology, 2023).
